# SKKanGAS inh: S. pyogenes SKKanGAS growth inhibitors in kanamycin, primary screen, streptokinase expression inhibitor project, SKKanGAS strain, BacTiter-Glo luminescence; 6 h; inhibition, % at 7.5 µM; 1.3% of 300,000 active;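 active means mean replicate score, as percent of positive control median, at least 50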;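 further: strain carries kanamycin resistance gene driven by streptokinase promoter and grows in 40 µg/ml kanamycin; loss of luminescence reflects streptokinase promoter inhibition or plain growth inhibition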
# aSyn UTR inh: MLPCN primary screen, SNCA 5' untranslated region; inhibition, % (tested at 7.5 µM); AID 1813, 2009; 0.82% of 300,000 active; alpha-synuclein 5'UTR reporter, inhibitor activity; in the data active means inhibition above about 60%;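 further: H4 neuroglioblastoma cells stably carrying SNCA 5'UTR luciferase fusion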
# CSC inhib: cancer stem cell viability inhibitors, primary screen, luminescence; cancer stem cell-like cells viability; 1.1% of 300,000 active; inhibition, % at 7.5 µM; AID 2717, 2010; in the data active means inhibition above about 75%; tested in HMLE shEcad cells
# IEC-6 tox-1: cytotoxicity in IEC-6 intestinal epithelial cells, primary screen, cytotoxicity control for KLF5 inhibitor project, cell-based, luminescence; IEC-6 cytotoxicity, luminescence viability; AID 1825, 2009; 0.78% of 290,000 active; inhibition, % at 5 µM
# KLF5 inhibitor: KLF5 expression inhibitors, primary screen, DLD-1 cells, luminescence; DLD-1 KLF5 promoter-luciferase reporter; inhibition, % at 5 µM; 0.23% of 290,000 active; AID 1700, 2009;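 active means inhibition above a per-plate limit of that plate's mean compound inhibition plus 3 SD, cut at about 60% in these data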;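 further: higher means less KLF5 promoter-driven luciferase light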
# KLF5 inh confirm: KLF5 expression inhibitors, confirmation, DLD-1 cells, luminescence | shares compounds with KLF5 inhibitor | DLD-1 KLF5 promoter firefly luciferase reporter | inhibition, % at 4 µM | 79% of 610 active | AID 1834, 2009;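 active means inhibition above a set limit taken from the earlier primary screen, cut at about 63% in these data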
# IEC-6 tox-2: cytotoxicity in rat IEC-6 cells, cytotoxicity control for KLF5 inhibitor project, cell-based, luminescence, triplicate; shares compounds with KLF5 inhibitor; IEC-6 rat intestinal cells, viability luminescence; inhibition, % at 4 µM; 56% of 610 active; in the data active means inhibition above about 23%;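 further: cells exposed to compounds for 48 hours before viability read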
# IEC-6 cytotox cf: cytotoxic compounds in IEC-6 epithelial cells, confirmation, cytotoxicity control, cell-based, luminescence; shares compounds with IEC-6 tox-1; IEC-6 rat intestinal epithelial viability; inhibition, % at 5 µM; 63% of 1,900 active; AID 1907, 2009
# A number is an active result; - = inactive; . = not tested or not shown; ! = a repeat was not active. Compounds with a hit are over-represented: about 3% of the library has one in this group of screens. Unless noted, no stated cut-off is given here; in the data, active means inhibition above about 22%; inactive means the rest.
SMILES,SKKanGAS inh,aSyn UTR inh,CSC inhib,IEC-6 tox-1,KLF5 inhibitor,others
c1cncc(C2CCCCN2)c1 (centres undefined),-,-,-,-,-,
CCOP(=O)(OCC)C(O)c1cccnc1 (centres undefined),-,-,.,-,-,
[N-]=[N+]=NCc1cn2cccnc2n1,-,-,-,-,-,
O=C(Nc1ccc(F)cc1)c1c(O)c2c(n(Cc3ccccc3)c1=O)CCCC2,-,-,-,-,-,
CN1CC(C(=O)c2cccc(C(F)(F)F)c2)C(c2ccc(Cl)cc2)C1 (centres undefined),-,-,-,-,-,
CC(C)OCCCNC(=O)c1c(N)n(Cc2cccs2)c2nc3ccccc3nc12,-,-,118,-,-,
N#CC(C#N)=C(C#N)c1ccc(Nc2ccccc2)cc1,-,-,93,-,-,
COc1ccc(-c2nc3ccccc3c(=O)n2-c2ccc(OC)cc2)cc1,-,-,-,-,-,
O=c1[nH]c2ccccc2n1C1CCN(CCCC(c2ccc(F)cc2)c2ccc(F)cc2)CC1,-,-,98,-,-,
C/C(=N\Nc1ccccc1)c1c(O)n(Cc2ccccc2)c(=O)[nH]c1=O,-,-,110,-,-,
C/C(=N\Nc1ccccc1)c1c(O)[nH]c(=O)[nH]c1=O,-,-,82,-,-,
Cc1cc(C)cc(N2C(=O)NC(=O)/C(=C/c3cccn3-c3ccc(Cl)cc3)C2=O)c1,-,-,75,-,-,
CC(=O)O[C@H]1C(=O)[C@@]2(C)C([C@H](OC(=O)c3ccccc3)[C@]3(O)C[C@H](OC(=O)[C@H](O)[C@@H](NC(=O)Cc4ccccc4)c4ccccc4)C(C)=C1C3(C)C)[C@]1(OC(C)=O)CO[C@@H]1C[C@@H]2O (some centres undefined),-,93,-,91,-,IEC-6 cytotox cf=86
CCCNC1=C(C)C(=O)C2=C(C1=O)C(COC(N)=O)[C@]1(OC)C3NC3CN21 (some centres undefined),109,-,-,-,-,
COc1cc2c(c(OC)c1OC)-c1ccc(O)c(=O)cc1C(NC(C)=O)CC2 (centres undefined),-,90,-,94,73,KLF5 inh confirm=89;IEC-6 tox-2=91;IEC-6 cytotox cf=83
CCn1nc(-c2ccccc2)nc2c(=O)n(C)c(=O)nc1-2,95,-,-,99,-,IEC-6 cytotox cf=60
CCC(C)N1CCN(C(=O)COc2ccc3ccccc3c2)CC1 (centres undefined),-,-,.,-,-,
Cc1ccccc1CN1CCCN(Cc2ccc(Cl)cc2)S1(=O)=O,63,-,.,-,-,
O=C(Nc1cccnc1)c1c(O)c2c(n(Cc3ccccc3)c1=O)CCCC2,52,-,-,-,-,
CC/C(=N\NC(=S)Nc1ccccc1)c1c(O)[nH]c(=O)[nH]c1=O,-,-,-,-,-,
COCCNC(=O)c1c(N)n(CCC(C)C)c2nc3ccccc3nc12,-,-,-,-,-,
CC1(C)CC(N(CCc2ccccc2)Cc2ccccc2)CCO1 (centres undefined),-,-,-,-,-,
Cc1ccc(OP(=O)(Nc2cccc(C)c2)Oc2ccc(C)cc2)cc1,76,-,-,-,-,
CN(C)c1ccc(C(=O)c2ccc(N(C)C)cc2)cc1,-,-,.,33,-,IEC-6 cytotox cf=50
CCn1c(O)c(C=Nc2ccc(S(N)(=O)=O)cc2)c(=O)n(CC)c1=S,-,-,-,-,-,
SMILES,SKKanGAS inh,aSyn UTR inh,CSC inhib,IEC-6 tox-1,KLF5 inhibitor,others
CCCCC/C=C\C/C=C\C/C=C\C/C=C\CCCC(=O)Nc1ccc(O)cc1,107,-,85,-,-,
CC(C)(C)c1ccc(CSc2cnn(C(C)(C)C)c(=O)c2Cl)cc1,59,101,-,30,-,IEC-6 cytotox cf=-
Cc1cc(OCC(=O)N2CCN(CC(=O)N3CCOCC3)CC2)c(C(C)C)cc1Cl,.,.,-,.,.,
C/C(=N\Nc1ccccc1)c1c(O)n(C)c(=O)n(C)c1=O,-,-,91,-,-,
CCCCCCn1c(O)c(C=NC2CCCCC2N)c(=O)[nH]c1=O (centres undefined),-,-,83,-,-,
CN1/C(=C\C=C\C2=[N+](C)c3ccc4ccccc4c3C2(C)C)C(C)(C)c2ccccc21,.,.,115,74,71,KLF5 inh confirm=116;IEC-6 tox-2=77;IEC-6 cytotox cf=80
CC(C)CCn1c(N)c(C(=O)NCc2cccs2)c2nc3ccccc3nc21,-,-,77,-,-,
C/C(=N\Nc1ccccc1)c1c(O)n(-c2ccccc2)c(=O)[nH]c1=O,-,.,75,-,-,
c1cncc(C2Nc3cccc4cccc(c34)N2)c1,-,-,-,38!,-,IEC-6 cytotox cf=-
Cc1cc(C)n(CCOC(=O)C2C(C=C(Cl)Cl)C2(C)C)n1 (centres undefined),-,-,-,-,-,
COc1cc2c(cc1/C=C/[N+](=O)[O-])OCO2,-,-,.,42,-,IEC-6 cytotox cf=-
N=c1sccn1Cc1ccc(Cl)cc1Cl,-,-,-,-,-,
O=C(Nc1ccc(OC(=O)N2CCCC2)cc1)N1CCOCC1,-,-,-,-,-,
O=C(Nc1ccc(OC(=O)N2CCCCC2)cc1)N1CCOCC1,-,89,-,-,68,KLF5 inh confirm=-;IEC-6 tox-2=-
Cc1cc(OCC(=O)N[C@H](C(=O)O)c2ccccc2)c2c3c(c(=O)oc2c1)CCC3,-,-,-,-,-,
CC12CN3CCN(C1)CC(C)(C3)C2=NN,-,-,-,-,-,
CCN(CC)P(=O)(Oc1ccccc1)Oc1ccccc1,-,-,-,-,-,
CC1CCC/C=C/C2CC(O)CC2C(O)/C=C/C(=O)O1 (centres undefined),-,133,131,101,94,KLF5 inh confirm=110;IEC-6 tox-2=102;IEC-6 cytotox cf=100
CCC(C)N1C(=O)NC(=O)C2(Cc3cc(C)ccc3N(C)C2)C1=O (centres undefined),-,-,.,-,-,
O=c1c2ccccc2[se]n1-c1ccccc1,88,-,.,-,-,
C[C@]12CC[C@@H](O)CC1=CC(=O)C1C2CC[C@]2(C)C(=O)CCC12 (some centres undefined),.,.,-,.,.,
COc1ccc2nc3oc(C(=O)N4CCC5(CC4)OCCO5)cc3cc2c1,-,-,-,-,-,
COC(=O)c1ccccc1-n1c(C)nc2ccccc2c1=O,.,.,-,-,-,
O=C(O)c1cccc2nc3ccccc3nc12,-,-,-,40,-,IEC-6 cytotox cf=-
O=c1oc2ccccc2c(O)c1C(c1ccc([N+](=O)[O-])cc1)c1c(O)c2ccccc2oc1=O,62,-,.,-,-,
COc1ccc(NC(=O)N2C[C@@H]3C[C@@H](C2)c2cccc(=O)n2C3)cc1,-,-,-,-,-,

# Screening data: PubChem BioAssay, several laboratories
